Laboratory results as given in PubChem BioAssay (EPA / NIEHS).
Results filed as inconclusive are left out. Activity calls are given as the source filed them. Rule for the calls: active = hit-call score of the fitted dose curve at least 0.9, where 1 is the maximum; inconclusive = response in the unintended direction; inactive = score below 0.9.

experiment: ArunA_Migration_hNC: ArunA Biomedical's Oris Neural Crest (hNC) Cell Migration Assay (AID 2283755)
How it was run: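 Calcein-AM fluorescence (ex494 nm/em 517 nm) in the stopper-defined detection zone quantifies migration of hNC cells after 72 h chemical exposure; 60,000 cells/well plated on Matrigel with LIF and bFGF, 16 h pre-incubation. DMSO baseline.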

SMILES | outcome | AC50
OCCNCCO | inactive | 
CCCCCCCCCC | inactive | 
CCN(CC)C(=S)SSC(=S)N(CC)CC |  | 8.55 µM (active)

experiment: ArunA_NOG_NucleusCount: ArunA Biomedical's Neurite Outgrowth (NOG) Assay for Nucleus Count (AID 2283756)
How it was run: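 Viable neuron count, from Hoechst nuclei passing size and intensity gates, imaged at 20x on differentiated H9-derived human neurons. Exposure lasted 48 h from seeding; activity was scored relative to DMSO.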

SMILES | AC50 | outcome
OCCNCCO | 21.3 µM (active) | 
CCCCCCCCCC |  | inactive
CCN(CC)C(=S)SSC(=S)N(CC)CC | 18.4 µM (active) | 
